Reference: PubChem BioAssay AID744 (University of Pittsburgh Molecular Library Screening Center, 2007)
The list shows a part of the results. Unmarked numbers belong to inactive results.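 The calls were made as follows: active = inhibition at or above 50% in each of two repeat confirmation tests; inconclusive = one repeat below 50% inhibition, the other above; inactive = both repeats at or below 50% inhibition.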

Each compound was assayed against Serine/threonine-protein kinase PLK1 (Homo sapiens) (UniProt P53350) (assay: PLK1 kinase activity inhibitors, confirmation, biochemical, TR-FRET, duplicate runs (AID 744;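 also: 0% = DMSO max control and 100% = H-89 kinase-blocked min control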)). Conditions: recombinant PLK1 kinase, TR-FRET peptide phosphorylation; at 10 µM; stronger effect = higher value.
Serine/threonine-protein kinase PLK1 (Homo sapiens), sequence (P53350 whole entry, looked up): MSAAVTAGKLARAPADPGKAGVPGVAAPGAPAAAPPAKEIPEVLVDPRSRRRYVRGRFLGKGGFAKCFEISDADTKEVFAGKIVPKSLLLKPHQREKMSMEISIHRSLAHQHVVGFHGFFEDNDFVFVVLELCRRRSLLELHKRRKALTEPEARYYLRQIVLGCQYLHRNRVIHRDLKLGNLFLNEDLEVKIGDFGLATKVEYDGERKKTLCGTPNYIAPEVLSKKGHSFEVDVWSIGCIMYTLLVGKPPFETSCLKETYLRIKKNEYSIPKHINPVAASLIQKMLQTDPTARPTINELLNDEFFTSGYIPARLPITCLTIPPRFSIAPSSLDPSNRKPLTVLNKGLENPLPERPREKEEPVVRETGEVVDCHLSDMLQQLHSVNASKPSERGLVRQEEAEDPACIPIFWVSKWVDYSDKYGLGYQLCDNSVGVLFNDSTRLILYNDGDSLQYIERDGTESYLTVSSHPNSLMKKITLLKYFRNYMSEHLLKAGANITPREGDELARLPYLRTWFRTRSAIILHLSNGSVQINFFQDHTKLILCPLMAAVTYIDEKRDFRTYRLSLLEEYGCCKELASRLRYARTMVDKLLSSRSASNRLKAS

Row | Compound | inhibition [%]
1 | O=C(Nc1cccc(F)c1)c1ccc(S(=O)(=O)N2CCCC2)cc1 | -12.1
2 | CC1CSc2nnc(CCc3ccccc3)n21 (stereo unspecified) | -11.1
3 | Cc1ccnc(N2C(=O)c3ccccc3C2Nc2ccc3c(c2)OCCO3)c1 (stereo unspecified) | -3.64
4 | C[N+]1(CCNC(=O)/C=N/O)CCCCC1 | -0.685
5 | COc1ccc(-c2nc(CS(=O)CC(=O)NCc3cccnc3)c(C)o2)cc1OC (stereo unspecified) | -2.97
6 | CC1CN(c2cc(=O)n(Cc3ccc(F)cc3)c(=O)[nH]2)CC(C)O1 (stereo unspecified) | -5.99
